Data taken from the supplement of paper PMC3842684.

Tests used:
[1] = tested on: P. falciparum NF54-pfs16-GFP early (I-III) stage gametocytes; assay: relative % inhibition of viable gametocyte number; higher = more gametocytocidal; details: stage: early (I-III) gametocyte, incubation 72 h
Method in brief: (§1)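 Magnet-isolated NF54 pfs16-GFP gametocytes at early (I/IIa, day 2) or late (day 8) stage were exposed to compound at 5 or 0.5 µM for 72 h at 37°C, 5% CO2, 5% O2, at 10% parasitaemia and 0.1% haematocrit. Elongated GFP objects with MitoTracker Red signal above cut-off were counted as viable by confocal imaging. Relative inhibition was normalised to in-plate vehicle and positive-control wells.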

[2] = tested on: P. falciparum NF54-pfs16-GFP late (IV-V) stage gametocytes; assay: as above; details: stage: late (IV-V) gametocyte, incubation 72 h
Method in brief: as §1

Compound | relative % inhibition ([1]; 0.5 µM) [%] | relative % inhibition ([1]; 5 µM) [%] | relative % inhibition ([2]; 0.5 µM) [%] | relative % inhibition ([2]; 5 µM) [%]
Cc1ccc(F)cc1NC(=O)c1cc(Cl)ccc1Nc1ccccc1 | 23.8 | 73.8 | 23.8 | 46.8
CCCn1c(=N)c(C(=O)NC2CCCCC2)cc2c(=O)n3cccc(C)c3nc21 | 13.4 | 24.4 | -19.9 | 8.02
COc1ccc2nc(C)cc(Nc3cccc(O)c3)c2c1 | 2.97 | 3.08 | -18.7 | -9.92
C=CCc1c(C)nc2ccccc2c1O | 5.51 | 13.3 | 36.3 | 53.7
Cc1ccccc1OCCSc1nc2ccc(NC(=O)c3ccccc3)cc2s1 | 24.2 | 20.2 | 2.82 | 12.9
CCOC(=O)c1cn(CC)c2cc(N(C)CCc3ccc(OC)c(OC)c3)c(F)cc2c1=O | 38.6 | 51.6 | 72.3 | 97.7
COc1ccc(-c2cc(=O)oc3c4c(ccc23)OCN(Cc2ccc(F)cc2)C4)cc1 | -4.17 | 73.2 | 25.1 | 34.8
COCCNCC(O)Cn1c2ccc(Cl)cc2c2cc(Cl)ccc21 (stereo not given) | 5.62 | 62.7 | 52.3 | 96.1
COc1ccc(CCN2CCC(CN(C)Cc3cnn(-c4ccccc4)c3)CC2)cc1 | 4.18 | 65.3 | 11.3 | -5.77
CCOc1ccc(C=Cc2nc(=O)c3ccccc3o2)cc1 | 4.08 | 22.2 | 22.3 | 21.6
Oc1ccccc1CNCC12CC3CC(CC(C3)C1)C2 | 91.6 | 84.2 | 44.7 | 29.3
Cc1ccc2cc3c(N)c4c(C)ccc(C)c4nc3nc2c1 | 4.09 | 91 | 8.68 | 50.1
CCC(O)c1ccc(Br)cc1NC(=O)c1cccc(Cl)c1 (stereo not given) | 3.28 | 93.3 | 12 | 28.6
Cc1cccc(N2C(=O)C3C(C2=O)C2(c4ccccc4)C(=O)C3(c3ccccc3)C(c3ccc4c(c3)OCO4)=C2c2ccc3c(c2)OCO3)c1 (stereo not given) | 56.2 | 66.1 | 24.7 | 10.9
COc1ccc(C2C(C(=O)Nc3cccc(OC)c3)c3ccccc3C(=O)N2C2CCCCC2)cc1 (stereo not given) | 15.6 | 87.5 | 5.71 | 78.2
CC(C)CCNCC(O)Cn1c2ccccc2c2ccccc21 (stereo not given) | 23.7 | 102 | 19 | 82.9
COc1cccc(Nc2nc(NCCO)c3ccccc3n2)c1 | 0 | -12.9 | 17.4 | 50.8
CCCc1c(CC)c(=N)c2ccccc2n1C | 25.1 | 19.6 | 7.6 | -7.96
O=c1nc(C=Cc2ccc(Br)cc2)oc2ccccc12 | 10.7 | -18.8 | 4.47 | 101
Cc1ccc(OCCCCCCNCCO)c(C)c1 | 2.04 | 30.1 | -16.2 | -15.5
CCOC(=O)c1cnc2ccc(Cl)cc2c1NCCCN(C)C | 3.83 | 74.3 | -21.7 | -1.78
O=C(O)C1Cc2c([nH]c3ccccc23)C(c2ccc(Cl)cc2Cl)N1 (stereo not given) | -10.4 | -20.9 | 6.2 | 1.16
CC(C)(C)CC(C)(C)NCC(O)COc1ccc(Cl)cc1Cl (stereo not given) | 34.8 | 92.4 | 90.2 | 114

Compound | relative % inhibition ([1]; 0.5 µM) [%] | relative % inhibition ([1]; 5 µM) [%] | relative % inhibition ([2]; 0.5 µM) [%] | relative % inhibition ([2]; 5 µM) [%]
CCN(Cc1ccccc1)C1CCN(Cc2cc(Br)ccc2O)CC1 | 27.8 | 99 | 35.1 | 68.6
Cn1c(C(=O)c2cccc3ccccc23)nc2ccccc21 | 3.04 | 19.9 | 9.04 | 5.95
O=[N+]([O-])c1ccc(C=NNc2nc3ccccc3[nH]2)cc1 | 26.8 | 59.1 | -1.37 | -1.1
CCn1c(CN2CCN(Cc3ccccc3)CC2)nc2cc(NC(=O)c3cccs3)ccc21 | -11.6 | 9.85 | 28.5 | 50.7
OCCNc1nc(Nc2ccc(Cl)c(Cl)c2)nc2ccccc12 | -6.33 | -11 | 53.9 | 52.3
Cc1cc(N2CCCC2)nc(Nc2ccc(NC(=O)CCc3ccccc3)cc2)n1 | 53.7 | 89.6 | 6.75 | 21
COc1ccc(C2=C(c3ccc(OC)cc3)C3(c4ccccc4)C(=O)C2(c2ccccc2)C2C(=O)N(c4ccc(C)cc4)C(=O)C23)cc1 (stereo not given) | 60.3 | 84.7 | 34.3 | 28.5
Cc1ccc(C)c(Cn2c(N3CCC(C(=O)NCc4cccs4)CC3)nc3ccccc32)c1 | 13.8 | 39.4 | 6.18 | 31.6
Cc1nc2ccccc2c(O)c1CC=C(Cl)Cl | 4.23 | 3.33 | 33.4 | 49.4
Cc1ccccc1OCCSc1nc2ccc(NC(=O)c3cccs3)cc2s1 | 11.4 | 19.4 | 18.1 | 35.8
Cc1ccc(C(=O)c2oc3ccc4c(C)cc(=O)oc4c3c2C)cc1 | 8.47 | -0.0271 | 0.817 | 12
CCOc1ccc(N2C(N)=NC(N)=NC2(C)C)cc1 | 3.66 | -20.1 | -17.5 | -10.7
CC(=O)NCCc1nc2ccccc2n1Cc1ccc(C(C)C)cc1 | 8.03 | 50.5 | -8.38 | 2.88
COc1cc(OC)cc(N2C(=O)N(Cc3ccc(C(C)(C)C)cc3)c3ccccc3S2(=O)=O)c1 | 10 | 6.11 | 4.34 | 35.7
COc1ccccc1N1CCN(C(CNS(=O)(=O)c2ccc(Cl)cc2)c2cccnc2)CC1 (stereo not given) | -2.86 | 41.8 | -0.978 | 32.7
CCCOCc1cc(CN2CCN(c3cccc(Cl)c3)CC2)c(O)c2ncccc12 | 14 | 91.3 | -7.95 | 102
CCCCCCc1cc2cc(-c3nc4ccccc4[nH]3)c(=Nc3ccccc3C)oc2cc1O | 60.1 | 100 | 35 | 52.7
CC1CCN(Cc2ccc(NC(=O)c3cc4ccc5cccnc5c4[nH]3)cc2)CC1 | 19.6 | 94 | 0.926 | 12
COc1ccc2c(c1)OC(O)(C(F)(F)C(F)(F)F)CC2=O (stereo not given) | -12.9 | -4.42 | 8.91 | 10.1
CC1(c2ccccc2)Nc2ccccc2-c2nc3ccccc3n21 (stereo not given) | 1.27 | 32.3 | 46.2 | 46.6
CCC(C)NCC(O)(c1ccc(Cl)cc1)c1ccc(Cl)cc1 (stereo not given) | 16.2 | 102 | 27.1 | 58.3
COc1ccc(C(=O)NC(c2ccc(Cl)cc2Cl)c2cc(Cl)c3cccnc3c2O)cc1 (stereo not given) | 42.5 | 107 | 50.9 | 98.7
